Measurements as given in PubChem BioAssay (EPA / NIEHS).
Results filed as inconclusive are left out. The source made the active and inactive calls. The calls were made as follows: active = hit-call score of the fitted dose curve at least 0.9, where 1 is the maximum; inconclusive = response in the unintended direction; inactive = score below 0.9.

Target: human CYP2D6, CYP2D6 (gene 1565) (UniProt P10635)
Experiment: NVS_ADME_hCYP2D6: NovaScreen (NVS) CYP450-related Enzyme Activity (ADME) Assay for human CYP2D6 (AID 2283107)
Method: NVS_ADME_hCYP2D6 is a biochemical, single-readout assay that uses extracted gene-proteins from insect cells in a cell-free assay. Measurements were taken 1 hour after chemical dosing in a 96-well plate.NVS_ADME_hCYP2D6 is one of one assay component(s) measured or calculated from the NVS_ADME_hCYP2D6 assay. It is designed to make measurements of enzyme activity, a form of enzyme reporter, as detected with fluorescence intensity signals by Fluorescence technology.Data from the assay component NVS_ADME_hCYP2D6 was analyzed into 1 assay endpoint. This assay endpoint, NVS_ADME_hCYP2D6, was analyzed in the positive analysis fitting direction relative to Acetonitrile as the negative control and baseline of activity. Using a type of enzyme reporter, loss-of-signal activity can be used to understand changes in the enzymatic activity as they relate to the gene CYP2D6. Furthermore, this assay endpoint can be referred to as a primary readout, because this assay has produced multiple assay endpoints where this one serves a enzymatic activity function. To generalize the intended target to other relatable targets, this assay endpoint is annotated to the cyp intended target family, where the subfamily is xenobiotic metabolism.
Binding assays used specific radioligands (tritiated, iodinated) with non-radioactive competitive displacement ligands in agonist or antagonist protocols (as indicated) and various reference compounds and inhibitors to titrate specific binding to receptors and transporters. Most enzyme assays (CYPs, kinases, phosphatases, proteases, HDACs) used recombinant protein and specific substrates (fluorescence mostly, some colorimetric and radioactive) and inhibitors, followed by a biochemical separation of substrate and product. All assays for the biochemical HTS were initially run in duplicate at a single concentration (10 uM for CYP450 assays and 25 uM for all others). […] Each assay was run with positive and negative controls, and concurrent controls on every plate. […]

Chain of human CYP2D6, CYP2D6 (gene 1565) (P10635 whole entry, looked up): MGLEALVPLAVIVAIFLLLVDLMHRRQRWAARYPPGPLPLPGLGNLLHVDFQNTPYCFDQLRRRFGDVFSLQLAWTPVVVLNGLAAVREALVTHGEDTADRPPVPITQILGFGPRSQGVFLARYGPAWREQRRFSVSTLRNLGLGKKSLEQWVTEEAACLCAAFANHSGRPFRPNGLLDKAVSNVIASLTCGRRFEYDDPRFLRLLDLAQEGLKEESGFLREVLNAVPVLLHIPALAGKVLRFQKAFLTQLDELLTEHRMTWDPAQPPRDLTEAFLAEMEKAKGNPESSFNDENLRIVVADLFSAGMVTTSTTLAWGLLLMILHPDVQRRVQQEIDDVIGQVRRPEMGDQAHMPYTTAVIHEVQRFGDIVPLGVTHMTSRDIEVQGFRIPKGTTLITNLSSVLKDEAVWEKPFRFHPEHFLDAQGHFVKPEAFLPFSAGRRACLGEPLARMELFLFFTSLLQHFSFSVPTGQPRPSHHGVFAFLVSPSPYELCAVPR

Row | SMILES | AC50 | outcome
1 | CC(C)[N+](C)(CCOC(=O)C1c2ccccc2Oc2ccccc21)C(C)C | 741 nM (active) | –
2 | Cc1cc(C)n(CO)n1 | – | inactive
3 | CCc1occc(=O)c1O | 3970 nM (active) | –

Target: Cytochrome P450 3A4 (Homo sapiens) (UniProt P08684)
Sequence (P08684 whole entry, looked up): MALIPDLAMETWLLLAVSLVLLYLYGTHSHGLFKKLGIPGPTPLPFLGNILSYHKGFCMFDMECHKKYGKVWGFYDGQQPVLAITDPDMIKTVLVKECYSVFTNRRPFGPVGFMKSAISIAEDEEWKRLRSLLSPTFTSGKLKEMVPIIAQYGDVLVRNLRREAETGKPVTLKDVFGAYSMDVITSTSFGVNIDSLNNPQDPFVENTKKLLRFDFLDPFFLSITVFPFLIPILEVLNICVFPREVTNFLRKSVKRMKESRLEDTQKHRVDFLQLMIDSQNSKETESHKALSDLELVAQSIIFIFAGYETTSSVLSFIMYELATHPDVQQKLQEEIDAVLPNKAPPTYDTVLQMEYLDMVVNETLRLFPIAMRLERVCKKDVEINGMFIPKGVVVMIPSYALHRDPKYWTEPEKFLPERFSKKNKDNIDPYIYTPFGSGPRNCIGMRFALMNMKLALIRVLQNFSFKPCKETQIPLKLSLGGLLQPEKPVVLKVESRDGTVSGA
Experiment: NVS_ADME_hCYP3A4: NovaScreen (NVS) CYP450-related Enzyme Activity (ADME) Assay for human CYP3A4 (AID 2283110)
How it was run: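 Compounds were first screened in duplicate at 10 uM against recombinant CYP3A4 produced in insect cells, then actives were run in concentration series. Enzyme activity was measured by fluorescence after 0.33 hour, with acetonitrile as baseline.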

Row | SMILES | outcome
4 | Cc1c(O)cccc1O | inactive
5 | C=CC(=O)OCC(C)OCC(C)OCC(C)OC(=O)C=C (configuration not stated) | inactive
6 | Oc1c(Cl)cc(Cl)c(Cl)c1Cl | inactive
7 | CC1=C(O)C(=O)C(C)O1 (configuration not stated) | inactive

Target: Cytochrome P450 2C19 (Homo sapiens) (UniProt P33261)
Experiment: NVS_ADME_hCYP2C19: NovaScreen (NVS) CYP450-related Enzyme Activity (ADME) Assay for human CYP2C19 (AID 2283113);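 also: potency for inhibition seen as loss of fluorescent signal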
How it was run: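 Biochemical CYP2C19 inhibition screen: insect-cell recombinant protein plus fluorescent substrate, 1 h, fluorescence intensity. Acetonitrile defined baseline activity. Single 10 uM concentration in duplicate, with concentration-response follow-up for actives.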

Row | SMILES | AC50
8 | c1ccc2sc(SSN3CCOCC3)nc2c1 | 0.01 µM (active)
9 | C=CC(=O)OCCCCCCCC(C)C | 1.67 µM (active)
10 | Cc1ccc([N+](=O)[O-])cc1N | 4.92 µM (active)
11 | CCOC(=O)C1=NOC(c2ccccc2)(c2ccccc2)C1 | 1.8 µM (active)
12 | Cc1cc(C)n(CO)n1 | 4.01 µM (active)

Target: human Caspase 5 (CASP5), CASP5 (gene 838) (UniProt P51878)
Sequence (P51878 whole entry, looked up): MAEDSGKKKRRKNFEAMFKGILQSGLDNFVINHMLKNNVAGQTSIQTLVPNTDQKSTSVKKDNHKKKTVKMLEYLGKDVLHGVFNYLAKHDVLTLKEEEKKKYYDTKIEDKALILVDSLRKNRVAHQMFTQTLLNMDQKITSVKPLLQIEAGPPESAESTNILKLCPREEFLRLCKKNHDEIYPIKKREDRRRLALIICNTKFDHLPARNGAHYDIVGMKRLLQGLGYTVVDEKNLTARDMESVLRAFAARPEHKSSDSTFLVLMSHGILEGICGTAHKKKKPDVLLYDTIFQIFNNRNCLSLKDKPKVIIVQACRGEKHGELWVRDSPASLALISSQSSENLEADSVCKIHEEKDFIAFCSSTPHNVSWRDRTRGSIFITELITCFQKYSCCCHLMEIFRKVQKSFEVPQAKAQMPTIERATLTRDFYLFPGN
Experiment: NVS_ENZ_hCASP5: NovaScreen (NVS) Enzymatic Assay for human Caspase 5 (CASP5) (AID 2283137)
How it was run: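 Recombinant human caspase 5 expressed in E. coli, fluorogenic substrate, fluorescence read 2 h after dosing. Single-point 25 uM duplicate screen, then concentration-response to maximum 50 uM for actives; DMSO baseline.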

Row | SMILES | AC50 | outcome
13 | CO[Si](CCCS)(OC)OC | 25 µM (active) | –
14 | CCOC(=O)/C=C\C(=O)OCC | – | inactive
15 | Fc1ccc(Br)cc1 | – | inactive
16 | CCOC(=O)C1=NOC(c2ccccc2)(c2ccccc2)C1 | – | inactive
17 | COc1ccc(C(=O)/C(Br)=C\C(=O)O)cc1 | 18.5 µM (active) | –
